The results in this text go back to PubChem BioAssay (EPA / NIEHS).

Read-out in assay [1]: Vascular endothelial growth factor receptor 2 (Homo sapiens) (UniProt P35968)
Kind of assay: BSK_4H_VEGFRII: BioMAP Diversity Plus: 4H Assay for Vascular endothelial growth factor receptor 2 (VEGFR2) Biomarker Activity (AID 2283031). The settings on record: primary human endothelial cells (HUVEC); actives raise or lower the signal. The essentials:
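In this multiplexed HUVEC system, biomarker ELISA was performed after 24 h chemical exposure. Parallel SRB staining (TCA fixation, 560 nm) tracked cytotoxicity; DMSO served as baseline.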

Read-out in assay [2]: Human Leukocyte Antigen - DR isotype (HLADR), HLA-DRA (gene 3122)
Nature of the assay: BSK_BE3C_HLADR: BioMAP Diversity Plus: BE3C Assay for Human Leukocyte Antigen - DR isotype (HLADR) Biomarker Activity (AID 2283032). The settings on record: primary human bronchial epithelial cells; actives raise or lower the signal. Summed up: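 ELISA read-out of HLA-DR on human lung bronchial epithelial primary cells, measured 24 h post-dosing. Both increases and decreases were scored relative to DMSO vehicle.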

Read-out in assay [3]: Vascular cell adhesion molecule 1 (VCAM1), VCAM1 (gene 7412)
Kind of assay: BSK_4H_VCAM1: BioMAP Diversity Plus: 4H Assay for Vascular cell adhesion molecule 1 (VCAM1) Biomarker Activity (AID 2283033).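 For outcome: cell-surface VCAM-1 protein measured by ELISA.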 The settings on record: primary human endothelial cells (HUVEC); actives raise or lower the signal. The essentials:
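ELISA read-out of VCAM-1 on human umbilical vein endothelium 24 hours after chemical dosing; gain or loss of signal was fitted relative to DMSO, with sulforhodamine B staining of parallel cultures flagging overt cytotoxicity.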

Read-out in assay [4]: Interferon-gamma inducible Protein 10 (IP10), CXCL10 (gene 3627)
Nature of the assay: BSK_BE3C_IP10: BioMAP Diversity Plus: BE3C Assay for Interferon-gamma inducible Protein 10 (IP10) Biomarker Activity (AID 2283034). The settings on record: primary human bronchial epithelial cells; actives raise or lower the signal. Summed up:
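Chemical is dosed onto human lung bronchial epithelial primary cells, cultures are incubated 24 h, and IP-10 is then quantified by ELISA. Gain or loss of signal is fitted in both directions relative to DMSO.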

Read-out in assay [5]: Monokine induced gamma interferon (MIG), CXCL9 (gene 4283)
Kind of assay: BSK_BE3C_MIG: BioMAP Diversity Plus: BE3C Assay for Monokine induced gamma interferon (MIG) Biomarker Activity (AID 2283035). The settings on record: primary human bronchial epithelial cells; actives raise or lower the signal. The essentials: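 Primary human bronchial epithelial cells treated for 24 h; MIG levels measured by ELISA, fitted bidirectionally versus DMSO. Parallel SRB total-protein staining assessed cytotoxicity.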

Read-out in assay [6]: Transforming growth factor beta 1 (TGFb1), TGFB1 (gene 7040)
Nature of the assay: BSK_BE3C_TGFb1: BioMAP Diversity Plus: BE3C Assay for Transforming growth factor beta 1 (TGFb1) Biomarker Activity (AID 2283036;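 note: TGF-b1 protein level measured by ELISA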). The settings on record: primary human bronchial epithelial cells; actives raise or lower the signal. Summed up: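 Primary human lung bronchial epithelial cells; compound exposure 24 h; TGF-b1 by ELISA; bidirectional fit, DMSO baseline. Parallel SRB total-protein staining for cytotoxicity.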

Read-out in assay [7]: Plasminogen activator inhibitor-1 (PAI1), SERPINE1 (gene 5054)
Nature of the assay: BSK_BE3C_PAI1: BioMAP Diversity Plus: BE3C Assay for Plasminogen activator inhibitor-1 (PAI1) Biomarker Activity (AID 2283037). The settings on record: primary human bronchial epithelial cells; actives raise or lower the signal. The essentials: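 Primary human lung bronchial epithelial cells; chemical dosing; 24 h; PAI-1 measured by ELISA; bidirectional fit referenced to DMSO as negative control.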

Read-out in assay [8]: urokinase plasminogen activator (uPA), PLAU (gene 5328)
Nature of the assay: BSK_BE3C_uPA: BioMAP Diversity Plus: BE3C Assay for urokinase plasminogen activator (uPA) Biomarker Activity (AID 2283038).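 Note: uPA protein level quantified by ELISA in cell cultures; uPA read one day after compound addition.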 The settings on record: primary human bronchial epithelial cells; actives raise or lower the signal. Summed up: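 Using confluent primary human lung bronchial epithelial cultures, we dosed chemicals, waited 24 h, then ran a uPA ELISA, fitting bidirectionally against DMSO.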

Read-out in assay [9]: Urokinase-type plasminogen activator receptor (uPAR), PLAUR (gene 5329)
Kind of assay: BSK_BE3C_uPAR: BioMAP Diversity Plus: BE3C Assay for Urokinase-type plasminogen activator receptor (uPAR) Biomarker Activity (AID 2283039).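 Note: cells exposed to compound for one day before measurement.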 The settings on record: primary human bronchial epithelial cells; actives raise or lower the signal. Summed up:
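Human bronchial epithelial primary cells; chemical exposure 24 h; uPAR by ELISA; bidirectional fit vs DMSO control.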

Read-out in assay [10]: Interleukin-6 (IL6), IL6 (gene 3569)
Nature of the assay: BSK_CASM3C_IL6: BioMAP Diversity Plus: CASM3C Assay for Interleukin-6 (IL6) Biomarker Activity for (AID 2283040). The settings on record: primary human coronary artery smooth muscle cells; actives raise or lower the signal.

Read-out in assay [11]: Tissue plasminogen activator (tPA), PLAT (gene 5327)
Kind of assay: BSK_BE3C_tPA: BioMAP Diversity Plus: BE3C Assay for Tissue plasminogen activator (tPA) Biomarker Activity (AID 2283041).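 Note: tPA level quantified by ELISA one day after compound addition.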 The note with it: primary human bronchial epithelial cells; actives raise or lower the signal. Summed up: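 Primary human lung bronchial epithelial cultures receive test chemical; after 24 h, tPA is quantified by ELISA, and gain or loss of signal is fitted bidirectionally relative to DMSO baseline.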

Read-out in assay [12]: Interleukin-8 (IL8), CXCL8 (gene 3576)
Kind of assay: BSK_CASM3C_IL8: BioMAP Diversity Plus: CASM3C Assay for Interleukin-8 (IL8) Biomarker Activity (AID 2283042).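 Note: IL-8 protein level quantified by ELISA.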 The settings on record: primary human coronary artery smooth muscle cells; actives raise or lower the signal.

Read-out in assay [13]: Human Leukocyte Antigen - DR isotype (HLADR), HLA-DRA (gene 3122)
Kind of assay: BSK_CASM3C_HLADR: BioMAP Diversity Plus: CASM3C Assay for Human Leukocyte Antigen - DR isotype (HLADR) Biomarker Activity (AID 2283043).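 Note: cell-surface HLA-DR protein level quantified by ELISA.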 The settings on record: primary human coronary artery smooth muscle cells; actives raise or lower the signal.

Read-out in assay [14]: Macrophage colony-stimulating factor (MCSF), CSF1 (gene 1435)
Nature of the assay: BSK_CASM3C_MCSF: BioMAP Diversity Plus: CASM3C Assay for Macrophage colony-stimulating factor (MCSF) Biomarker Activity (AID 2283044).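 Note: M-CSF protein amount quantified by ELISA after 24 h exposure.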 The settings on record: primary human coronary artery smooth muscle cells; actives raise or lower the signal.

Read-out in assay [15]: Low-density lipoprotein receptor (LDLR), LDLR (gene 3949)
Nature of the assay: BSK_CASM3C_LDLR: BioMAP Diversity Plus: CASM3C Assay for Low-density lipoprotein receptor (LDLR) Biomarker Activity (AID 2283045).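 Note: LDLR protein level on the cell surface quantified by ELISA.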 The note with it: primary human coronary artery smooth muscle cells; actives raise or lower the signal.

Read-out in assay [16]: Monocyte Chemoattractant Protein-1 (MCP1), CCL2 (gene 6347)
Kind of assay: BSK_CASM3C_MCP1: BioMAP Diversity Plus: CASM3C Assay for Monocyte Chemoattractant Protein-1 (MCP1) Biomarker Activity (AID 2283046).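 Note: MCP-1 level quantified by ELISA 24 h after dosing.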 The settings on record: primary human coronary artery smooth muscle cells; actives raise or lower the signal.

Assay [17] can be described thus: BSK_CASM3C_Proliferation: Cell Proliferation Assessment in the BioMAP Diversity Plus: CASM3C Assay (AID 2283047).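 Note: sulforhodamine B total protein stain as relative cell number at 560 nm; sub-confluent cells exposed 48 h before staining; fitted both ways against DMSO so gain or loss of cell number.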 The note with it: primary human coronary artery smooth muscle cells.
Read-out in assay [18]: Monokine induced gamma interferon (MIG), CXCL9 (gene 4283)
Nature of the assay: BSK_CASM3C_MIG: BioMAP Diversity Plus: CASM3C Assay for Monokine induced gamma interferon (MIG) Biomarker Activity (AID 2283048). The note with it: primary human coronary artery smooth muscle cells; actives raise or lower the signal.

Read-out in assay [19]: serum amyloid A (SAA), SAA1 (gene 6288)
Nature of the assay: BSK_CASM3C_SAA: BioMAP Diversity Plus: CASM3C Assay for serum amyloid A (SAA) Biomarker Activity (AID 2283049).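 Note: SAA protein level quantified by ELISA.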 The settings on record: primary human coronary artery smooth muscle cells; actives raise or lower the signal.

The nature of assay [20]: BSK_CASM3C_SRB: Viability Assessment in the BioMAP Diversity Plus: CASM3C Assay (AID 2283050).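 Note: total protein by SRB staining as cytotoxicity measure in parallel cultures.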 The note with it: primary human coronary artery smooth muscle cells.

For orientation: AC50 means the concentration giving half of the maximal activity seen.

More than one record can exist for a structure, and the calls need not agree. Activity calls are given as the source filed them. Rule for the calls: active = hit-call score of the fitted dose curve at least 0.9, where 1 is the maximum; inactive = score below 0.9.

For `O=S1(=O)OCC2C(CO1)C1(Cl)C(Cl)=C(Cl)C2(Cl)C1(Cl)Cl` (centres undefined), the result in assay [1], in assay [2], in assay [4], in assay [5], in assay [6] and in assay [7] was inactive. In addition, the outcome in assay [8], in [9], in assay [10], in assay [11], in [12] and in assay [15] was inactive. The result in [16], in assay [18] and in assay [20] was inactive. Also, the concentration at half-maximal activity (AC50) in assay [3] was 20 µM (active); in assay [13], 32.7 µM (active); in [14] it was 7.85 µM (active); in assay [17], 20 µM (active); in assay [19], 23.2 µM (active).
As to `COP(=O)(CCC(=O)NCO)OC`, the result in assay [1], in assay [2], in assay [3], in assay [4], in assay [5] and in assay [7] was inactive. Besides, the result in assay [8], in [9], in [10], in assay [11], in assay [12] and in [13] was inactive. For the same molecule, the result in assay [14], in assay [15], in [16], in assay [17], in assay [18] and in assay [19] was inactive. For the same molecule, the outcome in assay [20] was inactive. Also, the AC50 in [10] was 1.56 µM (active); in assay [13], 0.3 µM (active).
`O=[N+]([O-])c1ccc(Cl)c(Cl)c1`: the outcome in assay [1], in [2], in assay [3], in assay [4], in [5] and in [6] was inactive. Moreover, the outcome in assay [7], in assay [8], in assay [10], in [11], in [12] and in assay [13] was inactive. The result in [14], in assay [15], in assay [16], in [17], in assay [18] and in assay [19] was inactive. Besides, the outcome in [20] was inactive.
In the case of `ClC(Cl)c1ccccc1`, the result in assay [1], in [2], in assay [3], in assay [4], in assay [5] and in assay [6] was inactive. For the same molecule, the outcome in assay [7], in assay [8], in [9], in [10], in assay [11] and in [12] was inactive. Further, the outcome in assay [13], in [14], in [15], in [16], in [17] and in assay [18] was inactive. Also, the result in assay [19] and in assay [20] was inactive.
For `O=C(O)C=CC(F)(C(F)(F)F)C(F)(F)F`, the outcome in [1], in [2], in assay [3], in assay [4], in assay [5] and in assay [7] was inactive. Besides, the outcome in assay [8], in assay [9], in [10], in assay [11], in assay [12] and in assay [13] was inactive. For the same molecule, the result in assay [14], in assay [15], in assay [16], in assay [17], in assay [18] and in [19] was inactive. Moreover, the outcome in [20] was inactive.
Regarding `CCCCN(CCCC)N=O`, the result in [1], in assay [2], in assay [3], in assay [4], in assay [5] and in assay [6] was inactive. Also, the outcome in [7], in assay [8], in assay [9], in [10], in [11] and in assay [12] was inactive. Also, the outcome in assay [13], in assay [14], in assay [15], in assay [16], in assay [17] and in assay [18] was inactive. The outcome in assay [19] and in assay [20] was inactive.
